Measurements: ChEMBL document CHEMBL2218924, “A broad activity screen in support of a chemogenomic map for kinase signalling research and drug discovery” (Biochem J, 2013)

The compounds below were run against G protein-coupled receptor kinase 5 (Homo sapiens) (UniProt P34947). Settings: at 10 µM.
G protein-coupled receptor kinase 5 (Homo sapiens), sequence (P34947 whole entry, looked up): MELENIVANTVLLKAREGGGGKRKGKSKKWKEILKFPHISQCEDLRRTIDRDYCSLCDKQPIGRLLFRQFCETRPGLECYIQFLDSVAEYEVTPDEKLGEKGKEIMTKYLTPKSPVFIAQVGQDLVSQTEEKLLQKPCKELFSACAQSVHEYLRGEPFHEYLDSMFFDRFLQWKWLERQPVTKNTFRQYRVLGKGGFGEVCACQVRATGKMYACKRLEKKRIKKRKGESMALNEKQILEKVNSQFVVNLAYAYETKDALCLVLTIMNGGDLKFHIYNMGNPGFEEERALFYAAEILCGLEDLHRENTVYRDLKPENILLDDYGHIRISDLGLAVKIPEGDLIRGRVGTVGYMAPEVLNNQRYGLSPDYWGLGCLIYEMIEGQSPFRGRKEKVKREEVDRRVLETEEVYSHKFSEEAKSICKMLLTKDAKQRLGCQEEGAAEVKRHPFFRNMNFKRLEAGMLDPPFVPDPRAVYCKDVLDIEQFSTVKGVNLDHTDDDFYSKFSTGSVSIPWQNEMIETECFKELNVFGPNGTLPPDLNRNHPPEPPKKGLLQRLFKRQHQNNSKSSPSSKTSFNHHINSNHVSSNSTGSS

Row | SMILES | residual activity
1 | CC(=O)O/N=C1\C(=C2\C(=O)Nc3cc(Br)ccc32)Nc2ccccc21 | 94%
2 | Oc1n[nH]c2nnc(-c3c(-c4ccccc4)nn4ccccc34)cc12 | 97%
3 | Cn1cnc2cc3c(Nc4cccc(Br)c4)ncnc3cc21 | 93%
4 | O=C(O)c1ccc2c3c1cccc3c(=O)n1c3ccccc3nc21 | 70%
5 | Nc1nc(Nc2ccc(S(N)(=O)=O)cc2)nn1C(=S)Nc1c(F)cccc1F | 30%
6 | CCC(=O)Nc1ccc2ncnc(Nc3cccc(Br)c3)c2c1 | 93%
7 | CO[C@H]1C[C@@H]2CC[C@@H](C)[C@@](O)(O2)C(=O)C(=O)N2CCCC[C@H]2C(=O)O[C@H]([C@H](C)C[C@@H]2CC[C@@H](O)[C@H](OC)C2)CC(=O)[C@H](C)/C=C(\C)[C@@H](O)[C@@H](OC)C(=O)[C@H](C)C[C@H](C)/C=C/C=C/C=C/1C | 99%
8 | O=C1NC(=O)/C(=C/c2ccc3c(c2)OC(F)(F)O3)S1 | 101%
9 | O=C1Nc2ccccc2/C1=C1/Nc2ccccc2/C1=N\OCCC(O)CO (stereo unspecified) | 63%
10 | O=c1c2ccccc2[nH]c(=S)n1CCN1CCC(=C(c2ccc(F)cc2)c2ccc(F)cc2)CC1 | 89%
11 | CC(C)n1cnc2c(NCc3ccccc3)nc(NCCCO)nc21 | 93%
12 | Cc1nc2cc3nc(-c4cccs4)cnc3cc2n1C | 77%
13 | COc1cc2ncnc(Nc3ccc(O)c(Br)c3)c2cc1OC | 89%
14 | CCOc1cc2ncnc(Nc3cccc(Br)c3)c2cc1OCC | 84%
15 | Cn1cc(/C=C2\C(=O)Nc3ccc(S(N)(=O)=O)cc32)c2ccccc21 | 37%
16 | COc1ccc(CNc2nc(N(CCO)CCO)nc3c2ncn3C(C)C)cc1 | 93%
